Compound activity: PubChem, National Center for Advancing Translational Sciences (NCATS)
Rows were chosen to be rich in hits. Some 7.5% of all compounds tested hit in one or more screens of this group.
Rab9 promoter act: activators of Rab9 promoter; Huh7 Rab9 promoter-luciferase reporter, luminescence, 24 h; Potency, µM (series often up to 9.22 µM), without a hit: top-dose activation, negative = inhibition, hits mostly activators; hit rate 2.8% among 320,000; note: % of control where 0% means no effect; nearly all actives have a fitted effect of over 60% in size
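Luminescence from Amplite-detected luciferase (10 minutes, ambient) reports Rab9 promoter activation. Before that, stable Rab9-luciferase Huh7 cells (1500/well, reduced-serum OP-MEM I plus 10% FBS) were exposed to compound for 24 hours at 37C.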
FLuc modulator: inhibits or activates purified firefly luciferase, miR-21 counter-screen | hit rate 6.9% among 360,000 | purified FLuc, Km substrates, luminescence inhibition | Potency, µM (titrated, usually from 57.5 µM), for the others: at the highest dose activity change, negative = inhibition, usual class: inhibitors;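 note: plate controls were vehicle for no effect and reference inhibitor for full effect; nearly all actives have a fitted effect of over 55% in size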
Target sequence (P08659 whole entry, looked up): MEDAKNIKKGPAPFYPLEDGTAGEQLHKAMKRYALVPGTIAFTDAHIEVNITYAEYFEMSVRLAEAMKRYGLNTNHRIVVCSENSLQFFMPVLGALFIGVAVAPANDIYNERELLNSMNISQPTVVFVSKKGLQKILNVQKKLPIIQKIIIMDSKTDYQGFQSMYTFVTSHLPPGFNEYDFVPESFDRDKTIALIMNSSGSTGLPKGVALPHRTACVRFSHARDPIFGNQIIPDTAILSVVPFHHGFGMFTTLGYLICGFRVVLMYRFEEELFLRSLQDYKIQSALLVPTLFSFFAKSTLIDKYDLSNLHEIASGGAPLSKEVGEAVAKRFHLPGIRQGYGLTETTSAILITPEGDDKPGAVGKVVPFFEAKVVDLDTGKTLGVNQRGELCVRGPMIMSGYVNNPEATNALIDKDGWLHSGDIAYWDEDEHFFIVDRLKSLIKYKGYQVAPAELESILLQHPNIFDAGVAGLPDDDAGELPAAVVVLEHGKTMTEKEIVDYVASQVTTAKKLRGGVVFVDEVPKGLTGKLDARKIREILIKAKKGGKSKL
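Purified P. pyralis luciferase (10nM final) with 10uM D-luciferin and 10uM ATP (Km levels) in 50mM Tris acetate pH 7.5, 10mM Mg acetate, 0.01% Tween-20, 0.05% BSA; qHTS 6-point titration, ~60 µM downward; luminescence read.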
ELG1 genotoxic: inducers of genotoxicity in HEK293T ELG1-luciferase cells. HEK293T ELG1-luciferase reporter, luminescence, 16 h. Potency, µM (doses to about 46 µM), without a hit: at the highest dose activity change, positive = activation, actives largely listed as activators. hit rate 1.3% among 330,000; note: % of control where 0% means no effect; nearly all actives have a fitted effect of over 60% in size
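ELG1-luciferase HEK293T cells, 2,000/well; compound pinned in; 16 hr, 37 °C, 5% CO2; ONE-Glo, 30 min RT; luminescence on CCD imager.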
Luc counter: counter-screen: inhibitors of Kinase-Glo firefly luciferase; Kinase-Glo luciferase, ATP luminescence, 8 min; Potency, µM (doses to about 38.3 µM), inactives show top-dose activity change, negative = inhibition, hits mostly inhibitors; hit rate 0.28% among 200,000; AID 1379; note: % is set by controls: 0 for no effect and ±100 for the full control effect; nearly all actives have a fitted effect of over 60% in size
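Compound is pinned into ATP-containing buffer (10 uM ATP, imidazole pH 7.2, 7 mM MgCl2). Kinase-Glo luciferase reagent is then added. Light output is recorded following an 8-min room-temperature incubation.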
SMN2 splice enh: increases expression of the SMN2 splice variant; HEK293 SMN2-luciferase splicing reporter, luminescence, 30-36 h; hit rate 2.8% among 210,000; Potency, µM (top dose mostly 46.1 µM), for the others: at the top dose activity change, positive = activation, most hits filed as activators; AID 1458; note: % of control where 0% means no effect; nearly all actives have a fitted effect of over 55% in size
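qHTS luciferase splicing reporter: luminescence rises when SMN2 exon 7 is included in transfected HEK293 cells. Compound exposure lasted 30-36 h at 37C, with 4.5 mM final sodium butyrate as control, followed by a ONE-Glo read.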
NPC1 prom act: activates the NPC1 promoter; Huh7 NPC1 promoter luciferase reporter, 24 h; Potency, µM (doses to about 9.22 µM), for the others: at the highest dose activation, actives largely listed as activators; hit rate 2.4% among 320,000; note: % of control where 0% means no effect; nearly all actives have a fitted effect of over 60% in size
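Cells: Huh7 expressing luciferase under the NPC1 promoter, 1500/well. Seeded 2 h, compound added, incubated 24 h at 37 °C. Luciferase reagent, 10 min ambient, then luminescence.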
* hit, by the source's call; ? = inconclusive; · = not tested or not shown; ! = a repeat was not active; [ ] = dose if it differs, or a comment. Calls come from the whole dose curve; as a rule, active = well fitted curve in the direction sought with a large enough effect; inconclusive = small, poorly fitted or top-dose-only effect, or another doubt; inactive = no such curve, though single readings can be large; an effect the other way counts as inactive or inconclusive. Potency is the fitted concentration of half-maximal effect.

SMILES	Rab9 promoter act	FLuc modulator	ELG1 genotoxic	Luc counter	SMN2 splice enh	NPC1 prom act
Cc1oc(-c2ccccc2)nc1C(=O)O	-1%	-7%	0%	-2%	·	-1%
Oc1cccc(-c2nc3ccccc3s2)c1	?	1.7µM*	1.5µM*	-18%	?	1%
COc1cccc2oc(-c3ccccc3)cc(=O)c12	·	·	·	16µM*	·	·
O=C(c1cc(-c2cccc(O)c2)on1)N1CCCCC1	?	3µM*	3.7µM*	-5%	?	?
Cc1nc(C)c(C(=O)Nc2ccc(Oc3ccccc3)cc2)o1	-9%	24µM*	0%	-2%	-96%	-5%
O=C(NC1CCCCC1)C(=S)NCc1ccccc1	?	21µM*	17%	-1%	?	?
CCCOc1ccc(CNC(=O)Cn2ncn3c(cc4sc(CC)cc43)c2=O)cc1	·	-2%	·	·	-8%	·
CCCCn1c(N)c(N(CC(C)C)C(=O)c2ccc(S(=O)(=O)N3CCC(C)CC3)cc2)c(=O)[nH]c1=O	-2%	1%	-1%	·	·	0%
CCCCOc1ccc2c(c1)C(=O)c1cc(O)ccc1-2	3.2µM*	27µM*	?	0%	·	?
Cc1ccsc1/C=N/NC(=O)c1ccccn1	2.5µM*	8.5µM*	?	?	11µM*	2µM*
CSc1ccc(/C=N/NC(=O)c2sccc2C)cc1	0.63µM*	0.43µM*	1.8µM*	?	2.5µM*	0.56µM*
CC(C)C1Cc2c(sc3c2c(=O)n(-c2ccccc2)c2n[nH]c(=S)n32)CO1 (stereo unspecified)	-5%	3%	-2%	·	·	-5%
COc1ccc(-c2nc(-c3ccccn3)no2)cc1	0.04µM*	0.095µM*	?	0.89µM*	·	0.1µM*
CN1CCN(C2=C(Cl)C(=O)N(CCc3ccccc3)C2=O)CC1	?	?	14%	4%	13µM*	19%
CN(Cc1cccnc1)C(=O)c1cc(COc2ccc3c(c2)CCCC3)on1	?	11µM*	?	·	·	1.3µM*
CCC(=O)Nc1nc2nc(-c3ccccc3)cc(=O)n2[nH]1	7%	?	0%	·	·	1%
CCS(=O)(=O)Nc1cccc(-c2ccc3nnc(C)n3n2)c1	2%	4%	?	3%	163%	-6%
NC(=S)N/N=C/c1ncc(C(F)(F)F)cc1Cl	-48%	5%	?	·	·	-39%
CCc1nnc(NC(=O)/C=C/c2cccs2)s1	3.5µM*	-16%	23µM*	1%	?	?
COc1ccc(-c2c(C)c3ccc(O)c(CN4CCN(CCO)CC4)c3oc2=O)cc1OC	·	3%	·	·	·	·
CCN(CC)c1ccc(NC(=O)c2ccc(Br)o2)cc1	0.79µM*	5.4µM*	?	-2%	11µM*	1.6µM*
CC[C@H](C)C(=O)O[C@H]1C[C@@H](C)C=C2C=C[C@H](C)[C@H](CC[C@@H]3C[C@@H](O)CC(=O)O3)[C@H]21	0%	4%	-1%	-2%	16µM*!	3%
COc1ccc(CNc2oc(/C=C/c3cccc(OC)c3)nc2C#N)cc1	·	-7%	·	·	-25%	·
Cc1ccc2c(=O)cc(C(=O)Nc3nc4ccc(Cl)cc4s3)oc2c1C	·	-19%	·	·	-4%	·
O=C(Nc1cccc(C(F)(F)F)c1)c1cc(-c2ccco2)on1	3%	?	7%	·	·	1%
SMILES	Rab9 promoter act	FLuc modulator	ELG1 genotoxic	Luc counter	SMN2 splice enh	NPC1 prom act
O=c1[nH]c2ccc(NS(=O)(=O)c3ccc(F)cc3)cc2s1	·	-9%	·	·	·	·
NNC(=O)CCN(Cc1ccco1)S(=O)(=O)c1ccc(Cl)cc1	10%	1%	-4%	·	·	1%
Cc1ccc(-c2nc(Nc3cccc(O)c3)c3ccccc3n2)cc1	-7%	21µM*	-8%	·	·	2%
COC(=O)Cc1ccc(NC(=O)c2ccc(Br)o2)cc1	?	17µM*	18µM*	-10%	?	?
Cc1nn(-c2ccc(N3CCCCC3)nn2)c(C)c1CCC(=O)Nc1cccc(F)c1	4µM*	4.8µM*	?	·	·	2.8µM*
Cc1ccccc1C(=O)Nc1cccc(C(=O)Nc2ccccc2C(=O)O)c1	-3%	27µM*	-3%	·	·	-1%
Cc1ccccc1-c1nc(CN2CCC(C(=O)NCc3ccccc3Cl)CC2)c(C)o1	·	?	·	·	5%	·
CNC(=O)c1cc2cc(OC)ccc2oc1=O	16%	-7%	3%	1%	-8%	-1%
O=C(COn1nnc2ccccc21)NCC1CCCCC1	19%	17µM*	13µM*	-2%	20%	18%
O=C(Nc1nc(-c2ccccc2)cs1)c1ccc2c(=O)n3c(nc2c1)CCCCC3	-18%	12µM*	-19%	·	·	-15%
CC(=O)N/N=C\c1cccc(OC/C=C/c2ccccc2)c1	0.45µM*	11µM*	?	·	·	0.4µM*
Fc1ccc2nc(Nc3ccccc3)sc2c1	2.2µM*	7.6µM*	?	-4%	16µM*	2.8µM*
O=C(Nc1ccc(N2CCOCC2)c(Cl)c1)c1ccc(-n2cnnc2)cc1	2%	-1%	7%	·	·	0%
COc1ccc(Nc2nc(-c3sc(C)nc3C)cs2)cc1	-17%	15µM*	8%	·	·	-26%
CCCc1cc(C(=O)Nc2nnc(C)s2)cs1	3.5µM*	9.5µM*	?	-6%	?	?
COc1ccc(-c2csc(NC(=O)c3ccccc3Br)c2C(=O)O)cc1	-5%	?	-3%	·	·	-4%
COc1ccc(NC(=O)CCCn2c(=O)c3cccn3c3ccccc32)c(OC)c1	·	0.85µM*	·	·	·	·
CCCn1cnc2cc(NCc3cccc(OC)c3O)ccc21	-3%	12µM*	?	-4%	-2%	18%
COc1ccc(NC(=O)Nc2ccc3oc(C)nc3c2)cc1	?	12µM*	?	-2%	·	30%
Nc1nc(-c2cc3c(cc2Cl)OCCO3)cs1	8%	?	8%	·	·	2%
CCOc1ccccc1CNC(=O)CSc1n[nH]c(-c2ccccc2)n1	·	-3%	·	·	·	·
Cc1cc(C(=O)CN2CCN(CC(=O)Nc3ccc(F)cc3)CC2)c(C)n1C1CC1	-5%	·	1%	·	·	0%
CCCOc1ccc(C(=O)Nc2ccc(NC(=O)c3cccs3)cc2)cc1	12%	-3%	5%	·	·	1%
Cc1ccc(Cl)cc1N1C(=O)N(Cc2ccc(C#N)cc2)c2ccccc2S1(=O)=O	·	6%	·	·	·	·
COc1cc(NC(=O)c2ccc(C)cc2)c(OC)cc1NC(=O)CN1CCOCC1	-7%	19µM*	-7%	2%	1%	21%
CCOc1ccc(CC(=O)Nc2c(C(=O)Nc3ccc(OC)cc3OC)oc3ccccc23)cc1	·	-3%	·	·	-18%	·
COC(=O)C1(C(=O)OC)C/C=C\C/C=C\c2ccccc2[C@@H]1C[N+](=O)[O-]	·	·	·	0%	2%	·
Cc1ccc([N+](=O)[O-])cc1S(=O)(=O)Nc1ccc(-c2ccc(N3CCCC3)nn2)cc1	2%	?	6%	·	·	11%
